VACV Venus inh – qHTS for Stage-Specific Inhibitors of Vaccinia Orthopoxvirus: Venus Reporter Primary qHTS; Vaccinia virus Venus reporter expression, fluorescence; Potency, µM (highest dose often 36.5 µM), for inactives: at the highest dose activity change, negative = inhibition, most hits filed as inhibitors; actives 0.46% (n = 330,000); AID 720580, 2013; calls by dose curve; tested in A549 cells; also: nearly all actives have a fitted effect of over 30% in size
Vaccinia mCherry – qHTS for Stage-Specific Inhibitors of Vaccinia Orthopoxvirus: mCherry Reporter Primary qHTS | Vaccinia virus mCherry reporter infection, fluorescence | actives 0.63% (n = 310,000) | Potency, µM (titrated, usually from 36.5 µM), for inactives: at the highest dose activity change, negative = inhibition, actives largely listed as inhibitors; calls by dose curve; tested in A549 cells; also: nearly all actives have a fitted effect of over 35% in size
FMDV inh – High Throughput Screening for Foot and Mouth Disease Virus Antivirals; AID 1159524, 2015; FMDV antiviral cell-based qHTS; Potency, µM (top dose mostly 57.9 µM), for the others: top-dose activity change, negative = inhibition, actives largely listed as inhibitors; actives 1.2% (n = 410,000); calls by dose curve; tested in HEK293T cells; also: read-out not given here; nearly all actives have a fitted effect of over 45% in size
Giardia FBPA inh – qHTS Assay for Inhibitors of Fructose-1,6-bisphosphate Aldolase from Giardia Lamblia; A8B2U2; purified Giardia FBPA; Potency, µM (series often up to 59.6 µM), without a hit: at the highest dose activity, negative = inhibition, hits mostly inhibitors; actives 0.71% (n = 290,000); active = well fitted inhibition curve with a large enough effect; inconclusive = small, poorly fitted or top-dose-only effect, or effect the other way; also: nearly all actives have a fitted effect of over 55% in size
Target sequence (A8B2U2 whole entry, looked up): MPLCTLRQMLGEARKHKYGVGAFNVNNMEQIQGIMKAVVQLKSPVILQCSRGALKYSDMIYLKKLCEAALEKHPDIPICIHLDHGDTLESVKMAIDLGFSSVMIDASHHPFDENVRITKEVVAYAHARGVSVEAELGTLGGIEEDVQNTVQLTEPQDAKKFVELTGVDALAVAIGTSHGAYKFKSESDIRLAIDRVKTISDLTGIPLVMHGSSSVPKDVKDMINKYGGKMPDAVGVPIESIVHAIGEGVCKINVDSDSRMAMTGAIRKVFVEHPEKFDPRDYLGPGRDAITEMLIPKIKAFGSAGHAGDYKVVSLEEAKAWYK
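Giardia FBPA (40 nM reagent) was preincubated 10 min at RT with compound (up to 57.5 uM final), then substrate plus GAPDH/TPI/NAD/arsenate coupling system with diaphorase/resazurin was added; resorufin fluorescence (525/598 nm) was read after 20 min.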
* marks the source's active call; other numbers are inactive results; ! = a repeat was not active. The list is not random: actives were taken first. Their share in the collection is about 2.2%. % is scaled to controls: 0 for no effect and ±100 for the full control effect; potency is read from the fitted curve at half-maximal effect.

What do the screens show for `Cc1cc(C)nc(S[C@H]2C[C@@H](C(=O)N3CCN(c4ccccc4F)CC3)N(Cc3ccccc3F)C2)n1`?
VACV Venus inh: 0%; Vaccinia mCherry: -8%; FMDV inh: 12%

How did Cc1ccc(C)c(N2CCN(C(=O)C3CCN(c4nnc(N5CCCC5=O)s4)CC3)CC2)c1 do in these assays?
VACV Venus inh: -19%; FMDV inh: 25µM*; Giardia FBPA inh: -13%

How did COc1ccc(/C=C2\SC(=O)N(CCNC(=O)Cc3coc4cc(C)ccc34)C2=O)cc1OC do in these assays?
FMDV inh: 40µM*; Giardia FBPA inh: -6%

Results for Cc1ccc(N2C(=O)NC(=O)/C(=C/C=C/c3ccco3)C2=O)cc1 ?
VACV Venus inh: -25%; Vaccinia mCherry: -16%; FMDV inh: inconclusive; Giardia FBPA inh: -7%

Results for CCSc1n[nH]c2nc3c(c(=O)n12)C1(CCCC1)Cc1ccccc1-3 ?
VACV Venus inh: -24%; FMDV inh: inconclusive; Giardia FBPA inh: -5%

What do the screens show for `N#Cc1c(N)n(C2OC(CO)C(O)C2O)c2ncnc(N)c12` (stereo not drawn)?
VACV Venus inh: 1µM*; Vaccinia mCherry: inconclusive; FMDV inh: -6%

How did O=[N+]([O-])c1ccc2c(c1)/C(=C/c1ccc(C=S)cc1)C=C2 do in these assays?
VACV Venus inh: 2%; Vaccinia mCherry: -13%

What do the screens show for `CCCc1ccc(C(=O)O/N=C(\N)c2ccccn2)cc1`?
VACV Venus inh: -6%; Vaccinia mCherry: -10%; FMDV inh: 14µM*; Giardia FBPA inh: 13%

Results for Cc1ccc(Nc2nnc(SCC(=O)Nc3cccc(S(=O)(=O)NC4=NCCCCC4)c3)s2)c(C)c1 ?
VACV Venus inh: -20%; Vaccinia mCherry: -16%; FMDV inh: 32µM*; Giardia FBPA inh: -12%

How did N#Cc1nc(Nc2ccccc2)nc(NC2CCCC2)n1 do in these assays?
Giardia FBPA inh: -11%

Results for O=C(Nc1cc(C(F)(F)F)ccc1Cl)c1cnn(-c2ccccc2)c1-n1cccc1 ?
VACV Venus inh: -28%; Vaccinia mCherry: inconclusive; FMDV inh: 32µM*

Results for CC(NC(=O)c1cc(F)ccc1F)c1nnc2n1CCN(Cc1cccs1)CC2 (stereo not drawn) ?
VACV Venus inh: -7%; Vaccinia mCherry: -17%; FMDV inh: 1%

Results for Cc1ccccc1-c1ccc2ncnc(NCc3cccs3)c2c1 ?
FMDV inh: -12%; Giardia FBPA inh: -17%

Results for COC(=O)C1CCN(Cc2ccc3c(c2)CN(C(=O)c2ncc(C)[nH]2)CCO3)CC1 ?
VACV Venus inh: 6%; Vaccinia mCherry: -8%; FMDV inh: -12%

Results for COc1ccccc1OCc1ccc(C(=O)Nc2ccncc2)o1 ?
FMDV inh: 14µM*; Giardia FBPA inh: 8%

Results for CCCn1c(CNc2ccc(Br)cc2)nc2ccccc21 ?
VACV Venus inh: inconclusive; Vaccinia mCherry: 11µM*; FMDV inh: -18%; Giardia FBPA inh: -13%

How did CCCCn1c(SCc2ccc(Cl)cc2)nc2c1c(=O)[nH]c(=O)n2C do in these assays?
VACV Venus inh: -9%; FMDV inh: 35µM*; Giardia FBPA inh: 4%

Results for CC(S(=O)(=O)c1ccccc1)S(=O)(=O)c1ccccc1 ?
VACV Venus inh: 0%; Vaccinia mCherry: inactive; FMDV inh: 11%

Results for COc1cc(/C=N/NC(N)=S)ccc1OCc1ccc(C)cc1 ?
VACV Venus inh: inconclusive; Vaccinia mCherry: 11µM*; FMDV inh: 21%; Giardia FBPA inh: 0%

Assay outcomes deposited in PubChem by National Center for Advancing Translational Sciences (NCATS).
